Screening data deposited in PubChem BioAssay by several laboratories.
A3G deaminase: blocks human APOBEC3G single-stranded DNA deamination; Q9HC16; recombinant A3G, ssDNA deamination FAM/TAMRA fluorescence; inhibition, % at 20 µM; actives 0.28% (n = 330,000); AID 493012;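 active = inhibition of at least 40% at 20 µM, with no more than 30% in the related APOBEC3A deaminase screen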;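 also: plate controls were DMSO wells with A3G for no effect and wells lacking A3G enzyme for full effect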
NTR1 ag: activates human neurotensin receptor 1. activation, % at 20 µM. P30989. AID 493036. NTR1-U2OS beta-arrestin-GFP spot imaging, agonist mode. actives 0.17% (n = 330,000);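 active = activation at or above 40% of the spot to cytoplasm intensity ratio, with at least 20 cells analyzed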;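 also: 0% = DMSO without peptide and 100% = 100 nM NTR1 peptide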
Target sequence (P30989 whole entry, looked up): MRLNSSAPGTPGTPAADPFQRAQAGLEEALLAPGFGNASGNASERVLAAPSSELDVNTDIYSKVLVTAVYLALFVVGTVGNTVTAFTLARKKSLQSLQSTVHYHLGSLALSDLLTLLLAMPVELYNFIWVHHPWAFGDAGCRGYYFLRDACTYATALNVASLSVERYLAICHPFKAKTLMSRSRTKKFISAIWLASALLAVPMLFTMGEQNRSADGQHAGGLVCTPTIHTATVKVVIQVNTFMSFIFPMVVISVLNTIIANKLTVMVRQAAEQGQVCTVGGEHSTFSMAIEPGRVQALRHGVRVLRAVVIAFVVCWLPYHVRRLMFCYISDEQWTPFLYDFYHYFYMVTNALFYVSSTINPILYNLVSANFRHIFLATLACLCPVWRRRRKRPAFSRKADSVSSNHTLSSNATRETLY
AHR act: activates the human aryl hydrocarbon receptor; AID 2796; actives 2.5% (n = 320,000); P35869; activation, % at 5 µM; AHR-responsive luciferase reporter cells, luminescence; in the data active = activation above about 47%;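 also: 0% = vehicle wells and 100% = reference agonist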
A3A deaminase: human APOBEC3A DNA deaminase inhibition | P31941 | inhibition, % at 20 µM | recombinant A3A, FAM/TAMRA ssDNA deamination fluorescence | AID 493011 | actives 0.41% (n = 330,000);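 active = at least 40% inhibition at 20 µM here, with at most 30% in a related deaminase screen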;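 also: plate controls were A3A with DMSO for no effect and wells lacking A3A enzyme for full effect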
NTR1 ag confirm: NTR1 (human) agonism, confirmed; shares compounds with NTR1 ag; NTR1-U2OS beta-arrestin-GFP translocation imaging; activation, % at 20 µM; actives 38% (n = 480); AID 504550;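 active = mean activation at 20 µM of at least 40%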;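 also: 0% = DMSO without peptide and 100% = 100 nM NTR1 peptide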
An asterisk follows results filed as active; . = no result given. This is a sample that favours compounds with a hit; in the whole collection about 3.2% have one here.

SMILES	A3G deaminase	NTR1 ag	AHR act	A3A deaminase	NTR1 ag confirm
N#CC1=C(c2ccccc2)/C(=C/c2ccccc2)OC1=O	-2	66*	0	-1	87*
COc1ccc(-c2sc3ccccc3c2-c2ccc(O)cc2)cc1	-3	26	25	0	.
COc1cc(OC)cc(C(=O)OC/C(O)=C(\C#N)c2nc3ccccc3[nH]2)c1	-8	2	3	-1	.
CCOc1cc(N2CCOCC2)c(OCC)cc1NC(=O)c1nn(CC)c(=O)c2ccccc12	-6	45*	-2	0	37
COc1ccc(-c2nc3ccccn3c2NCc2ccc3c(c2)OCO3)cc1	-1	0	22	2	.
CC(C)c1ccc(Nc2nnc(SC3CCOC3=O)s2)cc1 (configuration not stated)	-3	52*	-1	0	76*
COc1ccc(C(C(=O)NC2CCCC2)N(C(=O)c2snc(C(N)=O)c2N)c2ccccc2OC)cc1OC (configuration not stated)	-4	61*	2	-3	2
C=C(C)COc1ccc(-c2nc(N)ncc2-c2ccc(Cl)cc2)c(O)c1	-8	70*	11	-1	26
CNC(=O)CSc1nc2c([nH]c3ccccc32)c(=O)n1CCOC	-2	1	31	0	.
COc1cc(NS(=O)(=O)c2c(C(=O)N3CCOCC3)c(C)n(C)c2C)cc(OC)c1OC	-2	0	1	-4	.
CCOC(=O)Nc1ccc(C(=O)/C=C/c2ccccc2)cc1	-6	9	7	-3	.
Oc1ccc(Br)cc1/C=N/NC(=S)NCCc1ccccc1	-5	60*	18	-7	1
Cc1ccc(-c2nc(Nc3ccc(O)cc3)c3ccccc3n2)cc1	-8	42*	54*	-4	37
CC1CCC(C(C)C)C(OCC(O)CNC(C)c2ccccc2)C1 (configuration not stated)	-9	40*	-2	-2	41*
O=C(/C=C/NCc1cccnc1)c1ccc(-c2ccccc2)cc1	1	1	14	34	.
OC(Cn1cncn1)(c1ccccc1)c1ccccc1	2	55*	3	0	-4
O=C(NCCCl)Nc1cccnc1Cl	-3	2	-1	-2	.
Cc1ccc(S(=O)(=O)N(CCCO)CC(O)CON=C2c3ccccc3-c3ccccc32)cc1 (configuration not stated)	7	47*	11	-1	22
Cc1ccc(Cn2c(=O)sc3ccccc3c2=O)cc1	0	5	-2	5	.
CCC(C)NC(=O)c1c(N)n(/N=C/c2cccnc2)c2nc3ccccc3nc12 (configuration not stated)	-8	41*	10	-3	46*
CC1=NN(C(=O)c2ccccc2F)C(O)(c2ccc(Cl)cc2)C1 (configuration not stated)	-9	1	1	-8	.
COc1ccc(NC(=O)CN2CCCCCC2)cc1OC	-6	0	1	-2	.
Cc1ccc(-c2nc(Nc3cccc(O)c3)c3ccccc3n2)cc1	8	57*	31	1	44*
COc1ccc2c(c1)cc(C(=O)O)n2C	-3	5	2	-4	.
CCc1ccc(N2CC(C(=O)OCC(=O)Nc3ccc([N+](=O)[O-])cc3)CC2=O)cc1 (configuration not stated)	-3	4	0	1	.
SMILES	A3G deaminase	NTR1 ag	AHR act	A3A deaminase	NTR1 ag confirm
CC(C)c1nnc(NC(=O)CCC2CCCCC2)s1	0	41*	16	-4	33
CCn1cc(C(=O)N2CCN(c3ccccc3F)CC2)c(=O)c2ccc(C)nc21	-10	0	-1	-5	.
O=C(NC(=S)N1CCN(C/C=C/c2ccccc2)CC1)c1ccc(Cl)nc1	2	0	2	3	.
O=C1c2cccc3cccc(c23)C(=O)N1CC1CCN(CC(O)COc2ccc3ccccc3c2)CC1 (configuration not stated)	1	41*	-2	4	59*
Cc1ccc(NC2Sc3ccccc3NC2=O)cc1Cl (configuration not stated)	-7	51*	5	1	9
Cc1cccc2sc(NNC(=O)c3cc(-c4cccs4)nc4ccccc34)nc12	-10	40*	33	-4	-1
O=[N+]([O-])c1ccc(COc2ccc(-c3[nH]ncc3-c3ccccc3)c(O)c2)cc1	-6	42*	57*	-1	4
CC1(C)CC(=O)C(=Cc2cn(-c3ccccc3)nc2-c2ccc(Cl)cc2)C(=O)C1	-3	63*	1	-16	83*
Cc1cccc(N2CCN(C(=O)C3CCN(c4ncnc5c4nc4n5CCCCC4)CC3)CC2C)c1 (configuration not stated)	-7	55*	3	-7	31
CCC(=O)Nc1ccccc1-c1nc2ccccc2[nH]c1=O	-10	2	.	-7	.
Cc1ccc(C)c(NC(=O)CSc2nnc(C3CCCCC3)o2)c1	-6	3	1	-2	.
Cc1nc(-c2ccc(Cl)cc2)sc1C(=O)O	-4	3	7	2	.
O=c1/c(=C\c2ccc(O)cc2)sc2nc(-c3ccccc3)c(-c3ccccc3)n12	-3	46*	0	2	24
CC(=O)N(Cc1ccccc1C)c1cccc(C)c1C	-1	0	-3	1	.
CN(C)c1cc[n+](CC(=O)c2ccc(OC(F)F)cc2)cc1	3	-1	-1	4	.
O=C(Nc1ccc(Cl)cc1)/C(=C/c1cccc(O)c1)c1nc2ccccc2s1	-7	49*	4	-1	56*
COc1ccc(NC(=O)CC2Sc3ncnn3C2=O)cc1 (configuration not stated)	26	0	2	5	.
CCOC(=O)c1cc(NC(=O)N2CCCc3ccccc32)c(C)nc1C	2	-1	14	6	.
CC(C)(C)NC(=O)CC1C[C@H](C(=O)N2CCCCC2)[C@@]2(C)c3[nH]c4ccccc4c3CCN2C1=O (some centres not stated)	-7	4	1	-3	.
Cc1ccccc1-n1nc(C(=O)c2cccs2)cc(-c2nc3ccccc3[nH]2)c1=N	-4	55*	28	-3	2
CN(C)Cc1nnnn1-c1ccccc1	-2	0	0	-2	.
Oc1ccc(/C=N/N2CCN(C3c4ccccc4-c4ccccc43)CC2)c(O)c1	-6	43*	18	-2	6
Cc1ccc(NS(=O)(=O)c2ccc(Cl)c(NC(=S)NC(=O)C3CCCCC3)c2)cc1Cl	-12	55*	31	-4	17
O=[N+]([O-])c1ccc2c(c1)ncn2-c1ccccc1	.	.	-5	.	.
CCN1CCN(CCNC(=O)c2ccc(/C=C3/Sc4ccccc4N(Cc4cccc(Cl)c4)C3=O)cc2)CC1	-1	58*	3	6	27
O=c1nc(NCc2ccco2)sc2ncccc12	2	0	-1	2	.
O=C(O)c1ccccc1-c1nc2ccccc2[nH]1	-4	1	4	0	.
Cc1ccc(NC(c2ccccc2)c2nc3ccccc3[nH]c2=O)cc1 (configuration not stated)	-5	40*	13	2	8
CC(=O)Nc1ccc(-c2csc(N/N=C(/C)c3ccccc3)n2)cc1	-3	12	0	-1	.
